Active and inactive are the calls of the source. Unless noted, the rule behind the calls is not given here.
Legend:
[1] = tested on: Wnt5a (protein binding on small-molecule microarray); assay: small molecules binding Wnt5a protein – biophysical, small-molecule microarray, 635/667 nm fluorescence, primary screen (AID 1142); conditions: 635 nm fluorescence, higher = more signal;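 note: fluorescence read at 667 nm with signal to noise per printed feature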
[2] = ATP-based viability of Huh7 replicon cells – cell-based, CellTiter-Glo luminescence, basal, 48 h, cytotoxicity control for HCV replication inhibitor project, primary screen (AID 1143); conditions: higher = more signal, called active from +8 up or from −8 down;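 note: Huh7 hepatoma cells carrying a hepatitis C replication reporter with no stimulus; test concentration not given here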
[3] = Pseudomonas biofilm growth suppression – PAO1 strain, BacTiter-Glo luminescence, LB-PBS, primary screen (AID 1144); conditions: P. aeruginosa PAO1 biofilm, 12 h, higher = more signal
[4] = basal CRE-LacZ reporter activity in PC12 – cell-based, unstimulated, primary screen (AID 1145); conditions: no forskolin, luminescence, 4.5 h, higher = more signal, called active from +8 up or from −8 down
[5] = forskolin-driven CRE-LacZ activity in PC12 – cell-based, CRE-LacZ reporter, forskolin-stimulated, primary screen (AID 1146); conditions: luminescence, 4.5 h, higher = more signal, called active from +8 up or from −8 down;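 note: PC12 cells with 6xCRE LacZ reporter stimulated by forskolin 10 µM; beta-galactosidase reporter signal reflecting CREB driven transcription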
[6] = target: Streptavidin (Streptomyces avidinii) (UniProt P22629); assay: compounds binding control protein streptavidin – biophysical, small-molecule microarray, 635/667 nm fluorescence, artefact control for SMM compound annotation, primary screen (AID 1147); conditions: higher = more signal;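 note: signal reflects streptavidin binding to arrayed compounds as a control protein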
Chain of Streptavidin (Streptomyces avidinii) (P22629 whole entry, looked up): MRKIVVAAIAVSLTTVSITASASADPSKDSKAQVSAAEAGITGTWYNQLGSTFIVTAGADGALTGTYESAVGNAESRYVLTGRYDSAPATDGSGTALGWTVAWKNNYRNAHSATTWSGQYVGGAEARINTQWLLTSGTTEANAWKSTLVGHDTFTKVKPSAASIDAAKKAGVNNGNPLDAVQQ

[7] = probe aInhba binding on compound microarray – biochemical, small-molecule microarray, 635/667 nm fluorescence, primary screen (AID 1148); conditions: higher = more signal;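 note: score merges 667nm spot fluorescence with signal-to-noise for antibody binding to printed compounds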
Torsin-1A (Homo sapiens) [8] = target: Torsin-1A (Homo sapiens) (UniProt O14656); assay: TOR1A wild-type binding on microarray – cell lysate, small-molecule microarray, lysate, 635/667 nm, primary screen (AID 1149); conditions: COS7 hTOR1A-WT lysate, 635 nm fluorescence, higher = more signal
Chain of Torsin-1A (Homo sapiens) (O14656 whole entry, looked up): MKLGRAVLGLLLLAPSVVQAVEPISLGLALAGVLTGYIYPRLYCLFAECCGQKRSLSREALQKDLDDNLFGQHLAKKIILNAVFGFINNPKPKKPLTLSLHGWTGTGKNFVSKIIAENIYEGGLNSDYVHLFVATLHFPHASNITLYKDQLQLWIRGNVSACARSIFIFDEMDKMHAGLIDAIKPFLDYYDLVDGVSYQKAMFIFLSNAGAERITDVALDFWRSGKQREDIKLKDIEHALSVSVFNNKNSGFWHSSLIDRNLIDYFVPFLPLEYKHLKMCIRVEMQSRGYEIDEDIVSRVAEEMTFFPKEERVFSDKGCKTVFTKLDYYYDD

Torsin-1A (Homo sapiens) [9] = target: Torsin-1A (Homo sapiens) (UniProt O14656); assay: torsin A mutant lysate binding on microarrays – cell lysate, small-molecule microarray, COS7 lysate, 635/667 nm fluorescence, primary screen (AID 1150); conditions: COS7 hTOR1A mutant lysate, 635 nm fluorescence, higher = more signal;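 note: score pools 667 nm emission and signal to noise measuring lysate protein binding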
[10] = tested on: Sonic hedgehog protein (Shh); assay: Sonic hedgehog microarray binding compounds – biochemical, small-molecule microarray, 635/667 nm fluorescence, primary screen (AID 1151); conditions: 635 nm fluorescence, higher = more signal;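 note: Shh protein binding to compounds spotted on small-molecule microarray slides; score combines spot fluorescence intensity with signal-to-noise across triplicate slides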
[11] = optical density shifts of acrAB sulA E. coli – strain DRC41, OD650, 48 h, E. coli filamentation inducer project, primary screen (AID 1152); conditions: higher = more signal, called active from +8 up or from −8 down;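 note: E. coli MC1000 strain DRC41 lacking acrAB efflux pump and sulA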
[12] = probe aLefty1 binding on compound microarray – biochemical, small-molecule microarray, 635/667 nm fluorescence, primary screen (AID 1153); conditions: higher = more signal;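 note: score merges spot fluorescence with signal-to-noise ratio from the scanned slide images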
[13] = plasmodial surface anion channel blockers, osmotic lysis – cell-based, P. falciparum Indochina, OD700, 1 h, primary screen (AID 1154); conditions: P. falciparum Indochina infected RBC osmotic lysis, higher = more signal, called active from +8 up or from −8 down
[14] = plasmodial surface anion channel blockers, osmotic lysis – cell-based, P. falciparum Indochina, OD700, 2 h, primary screen (AID 1155);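 note: lysis reports solute entry through the parasite surface anion channel PSAC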; conditions: P. falciparum Indochina infected erythrocytes, higher = more signal, called active from +8 up or from −8 down
[15] = changes in parasitized red cell lysis, either direction – P. falciparum Indochina, OD700, 3 h, PSAC antagonist project, primary screen (AID 1156); conditions: P. falciparum-infected erythrocytes, osmotic lysis, higher = more signal, called active from +8 up or from −8 down
[16] = plasmodial surface anion channel blockers, osmotic lysis – cell-based, P. falciparum Indochina, OD700, 18 h, primary screen (AID 1157); conditions: P. falciparum Indochina infected erythrocytes, osmotic lysis OD700, 18 h; higher = more signal, called active from +8 up or from −8 down
[17] = S6 kinase pathway phospho-S6 level changes – cell-based, A549, cytoblot, luminescence, serum-stimulated, primary screen (AID 1158); conditions: 5 h, higher = more signal;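 note: serum-stimulated A549 lung adenocarcinoma cells; signal is phosphorylated S6 detected by cytoblot immunostaining with HRP secondary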
[18] = target: NADPH oxidase 2 (Homo sapiens) (UniProt P04839); assay: compounds shifting NOX2 Amplex Red fluorescence – cell-based, HEK293-NOX2, PMA-stimulated, NOX inhibitor project, primary screen (AID 1159); conditions: 45 min, higher = more signal, called active from +8 up or from −8 down; note: test concentration not given here
Chain of NADPH oxidase 2 (Homo sapiens) (P04839 whole entry, looked up): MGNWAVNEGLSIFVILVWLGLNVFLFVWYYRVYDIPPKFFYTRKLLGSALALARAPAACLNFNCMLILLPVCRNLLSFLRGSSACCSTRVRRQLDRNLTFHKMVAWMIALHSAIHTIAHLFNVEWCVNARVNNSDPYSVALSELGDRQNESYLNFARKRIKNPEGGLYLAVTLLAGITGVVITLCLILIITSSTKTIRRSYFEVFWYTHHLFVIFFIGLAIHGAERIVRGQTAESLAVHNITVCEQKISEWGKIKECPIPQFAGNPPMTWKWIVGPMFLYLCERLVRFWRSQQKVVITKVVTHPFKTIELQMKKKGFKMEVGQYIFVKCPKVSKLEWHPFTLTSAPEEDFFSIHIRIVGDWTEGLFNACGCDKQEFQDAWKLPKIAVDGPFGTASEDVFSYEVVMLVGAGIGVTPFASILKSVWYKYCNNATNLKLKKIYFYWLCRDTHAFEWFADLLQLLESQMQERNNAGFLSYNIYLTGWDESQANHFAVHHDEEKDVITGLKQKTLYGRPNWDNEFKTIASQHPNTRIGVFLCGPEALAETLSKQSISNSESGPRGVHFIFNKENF

[19] = target: NADPH oxidase 4 (Homo sapiens) (UniProt Q9NPH5); assay: compounds shifting NOX4 Amplex Red fluorescence – cell-based, HEK293-NOX4, tetracycline-induced, NOX inhibitor project, primary screen (AID 1160); conditions: HEK293-NOX4, Amplex Red H2O2 fluorescence, 45 min; higher = more signal, called active from +8 up or from −8 down
Chain of NADPH oxidase 4 (Homo sapiens) (Q9NPH5 whole entry, looked up): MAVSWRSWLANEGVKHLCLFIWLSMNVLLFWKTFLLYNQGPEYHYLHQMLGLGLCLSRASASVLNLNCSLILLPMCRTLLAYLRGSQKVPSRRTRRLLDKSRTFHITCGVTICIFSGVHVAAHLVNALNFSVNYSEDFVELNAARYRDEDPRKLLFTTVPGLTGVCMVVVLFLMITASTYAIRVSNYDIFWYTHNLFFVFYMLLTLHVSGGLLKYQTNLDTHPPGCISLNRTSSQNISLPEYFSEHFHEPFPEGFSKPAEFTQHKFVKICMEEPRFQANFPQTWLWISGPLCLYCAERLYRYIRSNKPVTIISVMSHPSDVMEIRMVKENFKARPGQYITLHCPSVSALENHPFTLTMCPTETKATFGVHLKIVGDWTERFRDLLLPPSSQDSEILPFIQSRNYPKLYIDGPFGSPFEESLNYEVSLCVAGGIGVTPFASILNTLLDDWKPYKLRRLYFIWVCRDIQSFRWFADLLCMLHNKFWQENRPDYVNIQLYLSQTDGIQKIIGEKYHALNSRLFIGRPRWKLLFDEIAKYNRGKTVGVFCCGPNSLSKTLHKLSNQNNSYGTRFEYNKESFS

[20] = target: NADPH oxidase 5 (Homo sapiens) (UniProt Q96PH1); assay: compounds shifting NOX5 Amplex Red fluorescence – cell-based, HEK293-NOX5, NOX inhibitor project, primary screen (AID 1161); conditions: HEK293-NOX5, ionomycin, 45 min, higher = more signal
Chain of NADPH oxidase 5 (Homo sapiens) (Q96PH1 whole entry, looked up): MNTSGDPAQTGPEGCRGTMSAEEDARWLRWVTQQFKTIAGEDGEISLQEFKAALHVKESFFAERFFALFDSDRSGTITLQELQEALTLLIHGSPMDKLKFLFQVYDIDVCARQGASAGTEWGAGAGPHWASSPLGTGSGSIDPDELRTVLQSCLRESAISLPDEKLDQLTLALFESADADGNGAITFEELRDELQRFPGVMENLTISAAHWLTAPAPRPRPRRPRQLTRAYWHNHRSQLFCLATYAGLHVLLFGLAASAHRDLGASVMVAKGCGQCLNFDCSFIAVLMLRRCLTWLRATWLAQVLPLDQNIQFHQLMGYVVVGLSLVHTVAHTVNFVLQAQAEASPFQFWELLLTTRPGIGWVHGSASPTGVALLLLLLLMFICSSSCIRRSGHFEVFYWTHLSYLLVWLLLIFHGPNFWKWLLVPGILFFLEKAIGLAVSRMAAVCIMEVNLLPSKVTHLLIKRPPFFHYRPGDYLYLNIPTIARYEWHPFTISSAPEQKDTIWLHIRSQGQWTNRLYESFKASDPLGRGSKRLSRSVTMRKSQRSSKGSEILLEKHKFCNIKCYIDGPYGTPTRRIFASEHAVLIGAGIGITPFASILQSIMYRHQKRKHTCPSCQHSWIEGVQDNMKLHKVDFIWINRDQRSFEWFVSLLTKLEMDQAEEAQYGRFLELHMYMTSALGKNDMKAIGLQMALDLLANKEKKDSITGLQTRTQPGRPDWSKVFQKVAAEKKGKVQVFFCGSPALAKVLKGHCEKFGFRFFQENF

Row | SMILES | composite z-score [1] | z-score [2] | z-score [3] | z-score [4] | z-score [5] | composite z-score [6] | composite z-score [7] | composite z-score (Torsin-1A (Homo sapiens) [8]) | composite z-score (Torsin-1A (Homo sapiens) [9]) | composite z-score [10] | z-score [11] | composite z-score [12] | z-score [13] | z-score [14] | z-score [15] | z-score [16] | z-score [17] | z-score [18] | z-score [19] | z-score [20]
1 | CCCC=C(CCC)[C@@H](NS(=O)(=O)c1cccc(C(F)(F)F)c1)c1ccc(C(=O)OC)cc1 | 1.16 | 0.0804 (inactive) | -0.109 (inactive) | -0.182 (inactive) | -0.547 (inactive) | 0.0276 | 1.43 | 0.258 | -0.223 | 0.116 | -0.77 (inactive) | 1.6 | -0.82 (inactive) | -0.868 (inactive) | -0.723 (inactive) | -1.41 (inactive) | 0.213 | 0.139 (inactive) | 0.449 (inactive) | 1.87
2 | C[C@]1(C(=O)NCCN2CCOCC2)c2ccccc2C(=O)N(Cc2ccccc2)[C@H]1c1ccc(CO)cc1 | -0.21 | -1.82 (inactive) | -2.31 (inactive) | -0.412 (inactive) | -0.0192 (inactive) | -0.833 | -0.0405 | 0.403 | 0.915 | -0.928 | 0.402 (inactive) | -0.0969 | 5.59 (inactive) | 0.516 (inactive) | 1.88 (inactive) | 0.719 (inactive) | 0.282 | 0.346 (inactive) | -1.61 (inactive) | -2.77
3 | COCCCNC(=O)[C@@H]1c2ccccc2C(=O)N(CC23CC4CC(CC(C4)C2)C3)[C@H]1c1ccc(CO)cc1 | 1.01 | -4.78 (inactive) | -0.689 (inactive) | -0.0259 (inactive) | -1.07 (inactive) | -0.269 | 0.266 | 0.306 | 0.262 | 1.03 | -0.162 (inactive) | 0.276 | 4.59 (inactive) | -0.14 (inactive) | 3.38 (inactive) | -0.877 (inactive) | 2.61 | -1.24 (inactive) | -2.34 (inactive) | -4.2
4 | COC(=O)c1ccc(C#CC(NP(=O)(c2ccccc2)c2ccccc2)c2ccccc2)cc1 (stereo not given) | -0.0176 | -0.351 (inactive) | 0.107 (inactive) | -0.372 (inactive) | 1.24 (inactive) | 2.13 | 0.103 | -0.497 | -0.199 | 0.918 | -0.817 (inactive) | 0.0312 | 10.2 (active) | 1.16 (inactive) | 1.04 (inactive) | 0.936 (inactive) | 0.806 | 0.00908 (inactive) | -0.556 (inactive) | -4.46
5 | NC(=O)[C@H]1[C@@H]2C(=O)O[C@@H](c3ccccc3)[C@@H](c3ccccc3)N2[C@@H](c2ccc(O)cc2)[C@]12C(=O)Nc1ccc(C#CCCO)cc12 | -0.183 | 0.134 (inactive) | -0.453 (inactive) | -0.258 (inactive) | 0.278 (inactive) | -1.57 | -0.0044 | -1.39 | 0.806 | 0.35 | -0.331 (inactive) | -0.0559 | 5.17 (inactive) | 0.92 (inactive) | 0.696 (inactive) | 0.442 (inactive) | -0.289 | 0.482 (inactive) | -0.661 (inactive) | 0.563
6 | O=C(CS)NCCCCCCNC(=O)[C@@H]1C[C@@H]2C(=O)N[C@@H](Cc3ccccc3)C(=O)N2[C@@H]1c1ccc(O)cc1 | 0.588 | -0.345 (inactive) | -0.75 (inactive) | -0.537 (inactive) | -0.835 (inactive) | 0.226 | 0.0503 | 1.12 | 1.14 | 1.86 | 0.706 (inactive) | 0.0273 | 6.26 (inactive) | 1.52 (inactive) | 4.5 (inactive) | 0.595 (inactive) | -0.113 | 1.48 (inactive) | 0.457 (inactive) | 0.729
7 | CCCCCCc1nc(-c2cc(C)c(OC)c(C)c2)cc2c1[Si](C(C)C)(C(C)C)O[C@H]2c1ccccc1 | -0.452 | -0.59 (inactive) | 0.368 (inactive) | -0.244 (inactive) | -0.272 (inactive) | 0.0741 | -0.121 | -1.48 | -1.07 | -0.162 | -0.548 (inactive) | -0.0989 | 1.31 (inactive) | -0.0446 (inactive) | 1.06 (inactive) | 0.0157 (inactive) | 0.561 | -0.313 (inactive) | -1.16 (inactive) | -2.07
8 | COCCOC(=O)N1C(=O)[C@@]2(c3cc(C#CCC(C(=O)OC)C(=O)OC)ccc31)[C@H](c1ccccc1OCCO)N1[C@H](c3ccccc3)[C@H](c3ccccc3)OC(=O)[C@H]1[C@@H]2C(=O)N1CCCCCCC1 | 1.16 | -1.66 (inactive) | -0.129 (inactive) | -0.329 (inactive) | 0.0965 (inactive) | 2.45 | 0.628 | 1.29 | 0.96 | 1.66 | 0.0371 (inactive) | 2.43 | 0.998 (inactive) | 1.01 (inactive) | 0.259 (inactive) | 0.508 (inactive) | 0.0992 | 0.0483 (inactive) | 0.309 (inactive) | 1.52
9 | C=CCC(OC(C)=O)[C@@H]1[C@@H](N(Cc2ccc(-c3cccc(C(F)(F)F)c3)o2)C(=O)Cc2ccc(F)cc2)c2cc(OCCCO)ccc2N1C(=O)c1ccc(-c2ccccc2)cc1 (stereo not given in full) | -0.206 | -0.072 (inactive) | -0.581 (inactive) | 0.6 (inactive) | 0.875 (inactive) | 0.0628 | -0.157 | -0.53 | -0.253 | 0.475 | -1.01 (inactive) | -0.0489 | 1.23 (inactive) | -0.401 (inactive) | -0.642 (inactive) | -0.255 (inactive) | -0.0924 | -0.0336 (inactive) | 1.1 (inactive) | 1.29
